Screening data (PubChem BioAssay)
Most compounds without a hit are left out; they make up all but 2.9% or so of the library.
KLK7 zymogen act – activators of human kallikrein-7 zymogen; purified proKLK7, EDANS-DABCYL substrate fluorescence; 100% is mature enzyme control, 0% vehicle; activation, % at 7 µM; AID 652039; P49862; hit rate 0.9% among 370,000;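 active = activation above the mean of all tested compounds plus 3 SD, computed per campaign excluding outliers beyond control limits, cut at about 13% in these data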
ADAM17 inh – inhibits human ADAM17. inhibition, % at 6.95 µM. recombinant ADAM17, EDANS/DABCYL FRET peptide cleavage. hit rate 0.83% among 370,000. AID 720648. P78536;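 active = inhibition above the mean of compounds lying between control limits plus 3 SD, set per campaign, cut at about 8.5% in these data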
PLCb3 inh – inhibitors of human phospholipase C beta3; Purified PLC-beta3, fluorogenic substrate, fluorescence; inhibition, % at 12.2 µM; hit rate 0.18% among 370,000; Q01970; AID 720704; in the data active = inhibition above about 11%
PLC-gamma1 inh – inhibitors of human phospholipase C gamma1; P19174; purified PLC-gamma1, fluorogenic substrate, fluorescence; inhibition, % at 12.2 µM; hit rate 0.84% among 370,000
ADAM10 inh – inhibits human ADAM10 | O14672 | recombinant ADAM10, EDANS/DABCYL FRET peptide cleavage, 3 h | inhibition, % at 7 µM | hit rate 0.62% among 370,000 | AID 720582;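 active = inhibition above a per-campaign cutoff equal to the mean of compounds falling between control-based bounds plus 3 SD, cut at about 20% in these data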
PLCg1 ctr – PLC-gamma1 inhibition, counter-screen for PLC-beta3 hits | shares compounds with PLC-gamma1 inh | inhibition, % at 12.3 µM | purified PLC-gamma1, fluorogenic substrate, fluorescence | hit rate 3.1% among 3,300
PLCbeta3 conf – confirmation of human PLC-beta3 inhibitors; shares compounds with PLC-gamma1 inh; purified PLC-beta3, fluorogenic substrate fluorescence; inhibition, % at 12.3 µM; hit rate 1% among 3,300; AID 743261; in the data active = inhibition above about 11%
Hits are given with their value; i = inactive; nt = no result given. Rule as the data show it, unless noted: active = inhibition above about 9.5%; inactive = the rest.

SMILES	KLK7 zymogen act	ADAM17 inh	PLCb3 inh	PLC-gamma1 inh	ADAM10 inh	PLCg1 ctr	PLCbeta3 conf
O=C(Nc1cccc(C(F)(F)F)c1)c1n[nH]c(Cn2cncn2)n1	i	i	i	i	i	nt	nt
CC1(C(=O)NCc2ccc(C(F)(F)F)cc2)CCN1Cc1ccccc1OC(F)F (stereo unspecified)	i	i	i	i	i	nt	nt
Cc1ccc(NP(=O)(c2ccc(N(C)C)cc2NC(=O)c2cccs2)N2CCOCC2)cc1 (stereo unspecified)	i	i	14	i	i	i	i
COc1ccc(OC)c(S(=O)(=O)N2CCCC(N3CCN(c4ccccc4)CC3)C2)c1 (stereo unspecified)	i	i	i	11	i	i	i
O=C1/C(=C/C=C/c2ccccc2)Oc2c1ccc(O)c2CN1CCN(CCO)CC1	i	i	i	i	i	nt	nt
CCOc1ccc(NC(=O)C2CCCN2S(=O)(=O)c2ccc(OCC)cc2)cc1 (stereo unspecified)	i	i	i	12	i	i	i
O=C(NCCc1ccccc1)C1CCN(S(=O)(=O)c2cccc3nonc23)CC1	i	i	i	11	i	i	i
COc1ccc(C2=NOC(Cn3nc(-c4ccccc4)cc3C(=O)NCc3cccc(Br)c3)C2)cc1 (stereo unspecified)	i	i	16	i	i	i	i
O=C1[C@H]2[C@@H](c3ccc(F)cc3)N3C(=O)N(c4ccccc4)C(=O)[C@@]3(Cc3ccc(Cl)cc3)[C@H]2C(=O)N1C1CCCCC1	i	i	i	i	i	nt	nt
CN(NS(=O)(=O)c1ccccc1)C(=O)c1ccccc1	i	i	i	12	i	i	i
Cc1cc(OCc2nc(N)nc(N)c2-c2ccc(Cl)c(Cl)c2)ccc1[N+](=O)[O-]	i	i	i	13	i	i	i
CCc1ccc(Nc2nc3ccccc3c(=O)s2)cc1	i	i	i	i	i	nt	nt
CCN1CCN(Cc2c(O)ccc3c2O/C(=C\C=C\c2ccccc2)C3=O)CC1	i	i	i	i	i	nt	nt
CCOC(=O)C(=NC1CCS(=O)(=O)C1)NNc1ccc(Br)cc1 (stereo unspecified)	i	i	i	i	i	nt	nt
C=CCOc1ccc(C2NC(=O)c3ccccc3O2)cc1OCC (stereo unspecified)	i	i	i	i	i	nt	nt
COc1ccc(OC)c(/C=N/NC(=O)CC(=O)NCc2ccccc2)c1	i	i	i	i	i	nt	nt
COc1cc(C(=O)Nc2ccc(Cl)c(C(F)(F)F)c2)cc(OC)c1OC	i	i	i	i	i	nt	nt
COc1ccc2[nH]c3c(=O)n(CCN4CCOCC4)cnc3c2c1	i	i	i	i	i	nt	nt
O=C(NC1CCCCC1c1ccccc1)c1ccccc1 (stereo unspecified)	i	i	i	i	i	nt	nt
CCOc1ccc(NC(=O)CN(C)C(=O)CCCOc2ccc(Cl)c(C)c2)cc1OCC	i	i	i	9.6	i	i	i
CCN(CC)CCCn1c(=S)[nH]c2cc(C(=O)OC)ccc2c1=O	i	i	i	i	i	nt	nt
CC1(C(=O)Nc2cccc(NS(C)(=O)=O)c2)Cc2c(-c3ccc(C(N)=O)cc3)ccnc2O1 (stereo unspecified)	i	i	i	10	i	i	i
O=c1[nH]c(C2CCN(S(=O)(=O)c3cccc([N+](=O)[O-])c3)CC2)nc2c1nnn2Cc1ccccc1	i	i	i	i	i	nt	nt
C/C=C/c1ccc(OCC(=O)Nc2ccc(C(N)=O)cc2)c(OC)c1	i	i	i	i	i	nt	nt
CCOC(=O)c1sc(NC(=O)C2CC2)cc1C	i	i	i	11	i	i	i
SMILES	KLK7 zymogen act	ADAM17 inh	PLCb3 inh	PLC-gamma1 inh	ADAM10 inh	PLCg1 ctr	PLCbeta3 conf
O=[N+]([O-])c1ccc(C[n+]2cccc3ccccc32)cc1	i	i	i	i	i	nt	nt
O=C(O)c1ccc(S(=O)(=O)NCC2CCCO2)cc1 (stereo unspecified)	i	i	i	11.0	i	i	i
CN(C)S(=O)(=O)n1cc(/C=C(\NC(=O)c2ccccc2Cl)C(=O)NCCN2CCOCC2)c2ccccc21	i	i	i	12	i	i	i
FC(F)(F)c1ccc(C2[C@H]3CN(Cc4ccc(-c5ccccc5)cc4)[C@H](c4ccccc4)C34CC2(c2ccccc2)C4)cc1 (stereo partly specified)	i	i	i	i	i	nt	nt
O=C(NCC(=O)N(c1ccccc1)C(C(=O)NC1CCCC1)c1cccnc1)c1ccco1 (stereo unspecified)	i	i	i	10	i	i	i
O=C(Nc1ccccc1)OCC1CCCO1 (stereo unspecified)	i	i	i	i	i	nt	nt
Nc1nc(-c2ccco2)nn1C(=O)c1ccccc1	i	i	i	i	i	nt	nt
CCOc1ccc(C(=O)N(CN2CCCC2=O)c2ccccc2)cc1	i	i	i	9.9	i	i	i
CCOc1cc(CNCCO)c(Cl)cc1OCC(=O)NCCc1ccccc1	i	i	11.6	i	i	i	i
O=C(Nc1ccc2c(c1)OCO2)c1cnn2c1NC(c1ccco1)CC2C(F)(F)F (stereo unspecified)	i	i	i	10	i	i	i
C=CCNC(=O)CN1CCC(c2nc3cc(C)c(C)cc3[nH]2)CC1	i	i	i	12	i	i	i
COc1cccc(C=NNC(=O)C(C)SC(C)C(=O)NN=Cc2cccc(OC)c2)c1 (stereo unspecified)	i	i	i	i	i	nt	nt
CC(C)NC(=O)C1(C)CCCN1Cc1csc2ccccc12 (stereo unspecified)	i	i	i	i	i	nt	nt
COc1ccc(-n2c(SCC(=O)Nc3ccccc3-c3ccccc3)nnc2-c2ccccn2)cc1	i	i	i	10	i	i	i
CC(=O)c1c(O)ccc2c(-c3ccccc3)cc(=O)oc12	i	i	i	i	i	nt	nt
COc1cc(/C=N/NC(=O)c2cccnc2)ccc1OCC(=O)Nc1ccccc1Cl	i	i	i	i	i	nt	nt
CC1(C(=O)NS(=O)(=O)c2ccc(F)cc2F)CCN1C(=O)c1cccc(F)c1 (stereo unspecified)	i	i	i	12	i	i	i
Cn1ccc2c(-c3ccc(F)nc3)cc3c(c21)C1CCC3O1 (stereo unspecified)	i	i	i	i	i	nt	nt
COc1ccc(/C=C/C(=O)O)cc1Cl	i	i	i	i	i	nt	nt
Cc1cccnc1NC(=O)c1ccc(S(=O)(=O)N2CCCCC2)cc1	i	i	i	11	i	i	i
O=C1NN=COc2ccccc21	i	i	i	i	i	nt	nt
Cc1ccsc1C(=O)N1CCCC(C)(C(=O)NS(=O)(=O)C2CC2)C1 (stereo unspecified)	i	i	i	9.8	i	i	i
CN(CC(=O)NCc1ccccc1)Cc1cccc(F)c1	i	i	i	11	i	i	i
CCOC(=O)c1ccc(NC(=O)c2nc[nH]c2C(=O)NC2CCN(C(=O)OC(C)(C)C)CC2)cc1	i	i	i	11	i	i	i
O=C(c1ccccc1NS(=O)(=O)c1ccc(Br)s1)N1CCCC1	i	i	10.8	i	i	i	i
CCOc1ccc(OCC)c(NC(=O)C2CCN(S(=O)(=O)c3cccnc3)CC2)c1	i	i	i	i	i	nt	nt
